Source: PubChem
SRC3 inh: inhibitors of human steroid receptor coactivator 3 (SRC3) | Q9Y6Q9 | HEK293 GAL4-SRC3 luciferase reporter, luminescence | inhibition, % at 3.6 µM | hit rate 0.17% among 360,000 | AID 588352;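 active = inhibition above a per-campaign cutoff, the mean of all compounds plus 3 SD, cut at about 60% in these data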;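 also: 0% = DMSO-treated cells and 100% = gossypol-treated cells at 36 µM; higher means less SRC3-driven luciferase light from the GAL4 reporter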
NCOA1 inh: inhibits human SRC1 coactivator; Q15788; HEK293 GAL4-SRC1 luciferase reporter, luminescence; inhibition, % at 3.6 µM; hit rate 0.12% among 360,000; AID 588354;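 active = inhibition above the campaign mean plus 3 SD, with each screening campaign given its own cutoff, cut at about 60% in these data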;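 also: 0% = DMSO treated cells and 100% = gossypol at 36 µM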
NR2F2 inh: inhibitors of human COUP-TFII (NR2F2) | P24468 | HEK293T NGFI-A luciferase reporter, luminescence | inhibition, % at 8.6 µM | hit rate 0.7% among 370,000 | AID 686940;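 active = inhibition above a per-plate cutoff, mean inhibition of test wells between control levels plus 3 SD, cut at about 38% in these data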;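 also: cells cotransfected with COUP-TFII expression vector driving the NGFI-A reporter; 0% = median of COUP-TF2 test wells and 100% = reporter-only cells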
Gli-Sufu antag: Gli-Sufu pathway antagonism. Sufu-KO-LIGHT fibroblasts, Gli luciferase reporter luminescence. inhibition, % at 5 µM. hit rate 0.74% among 340,000;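 active = inhibition above about 55%, limit read from the data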;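 also: 0% = DMSO-treated cells and 100% = wells with medium but no cells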
SRC2 inh: inhibits human steroid receptor coactivator 2 | HEK293 GAL4-SRC2 luciferase reporter, luminescence | inhibition, % at 9 µM | hit rate 0.17% among 370,000 | AID 651957;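 active = inhibition above the mean inhibition of all tested compounds plus 3 SD, set per campaign, cut at about 52% in these data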;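 also: 0% = DMSO treated cells and 100% = cells given Gossypol at 36 µM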
NR5A2 inv ag: NR5A2 inverse agonism in reporter assay | HEK293T StAR-luciferase reporter, LRH-1 transfected, 24 h | O00482 | hit rate 0.13% among 360,000 | AID 602396 | inhibition, % at 3.6 µM;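 active = inhibition above the mean inhibition of all tested compounds plus 3 SD, cut at about 73% in these data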;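 also: 0% = DMSO wells and 100% = reporter-only cells lacking LRH-1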
Target sequence (O00482 whole entry, looked up): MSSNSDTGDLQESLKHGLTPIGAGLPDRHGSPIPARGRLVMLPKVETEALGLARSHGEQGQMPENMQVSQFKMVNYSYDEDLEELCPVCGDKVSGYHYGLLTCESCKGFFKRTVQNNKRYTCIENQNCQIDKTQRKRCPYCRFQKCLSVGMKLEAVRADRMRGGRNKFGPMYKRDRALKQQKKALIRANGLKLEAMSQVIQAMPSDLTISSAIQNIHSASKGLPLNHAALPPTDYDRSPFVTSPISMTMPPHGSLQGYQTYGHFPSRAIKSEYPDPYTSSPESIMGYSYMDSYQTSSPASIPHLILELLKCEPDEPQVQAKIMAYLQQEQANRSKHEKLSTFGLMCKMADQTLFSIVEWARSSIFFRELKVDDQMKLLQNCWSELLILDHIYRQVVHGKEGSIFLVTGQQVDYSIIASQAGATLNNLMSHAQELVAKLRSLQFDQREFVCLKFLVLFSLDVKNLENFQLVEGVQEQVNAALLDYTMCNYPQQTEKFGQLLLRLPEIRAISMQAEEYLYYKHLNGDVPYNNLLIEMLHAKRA
Gal4-VP16 ctr: counter-screen for COUP-TFII antagonists: inhibitors of VP16; shares compounds with NR2F2 inh; HEK293 Gal4-VP16 luciferase reporter, luminescence; inhibition, % at 8.5 µM; hit rate 25% among 2,500; AID 687007; in the data active = inhibition above about 13%
NR2F2 inh conf: COUP-TFII (NR2F2) inhibition, confirmation assay; inhibition, % at 8.5 µM; hit rate 45% among 2,500; shares compounds with NR2F2 inh; AID 687008; HEK293 NGFI-A luciferase reporter, luminescence;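 active = mean inhibition over three repeats above a set limit taken from the earlier primary screen, cut at about 38% in these data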;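 also: 100% = cells given the luciferase reporter alone without the COUP-TF2 vector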
An asterisk follows results filed as active; · = no result given; ! = not confirmed by another sample. Only some compounds are listed: those with a hit (about 1.3% of all), similar ones and a draw of the others.

SMILES	SRC3 inh	NCOA1 inh	NR2F2 inh	Gli-Sufu antag	SRC2 inh	NR5A2 inv ag	Gal4-VP16 ctr	NR2F2 inh conf
CC(=O)OC[C@]12CCC(C)=C[C@H]1O[C@@H]1[C@H](O)[C@@H](OC(C)=O)[C@@]2(C)[C@]12CO2	95.4*	95.1*	91.2*	92.5*	74.8*	101.9*	18.0*	89.9*
CCC(=NCCc1c[nH]c2ccccc12)c1c(O)n(-c2ccc(C)cc2)c(=O)[nH]c1=O	0.0	-14.8	-3.0	-7.0	-10.7	-8.1	·	·
CN1C(=O)[C@@]23C[C@]4(c5c[nH]c6ccccc56)c5ccccc5N(S(=O)(=O)c5ccccc5)[C@@H]4N2C(=O)[C@@H]1SS3	·	·	107.0*	·	·	·	88.3*	90.0*
O=C(CNC(=O)OCc1ccccc1)NC(Cc1ccccc1)P(=O)(Oc1ccccc1)Oc1ccccc1 (stereo unspecified)	·	·	1.7	·	-11.0	·	·	·
Nc1ncnc2c1ccn2[C@@H]1O[C@H](CO)[C@@H](O)[C@H]1O	89.2*	81.8*	63.7*	22.6	63.6*	102.6*	32.1*	50.6*
CC(=O)c1c(C)n(C2CCCCC2)c2ccc(O)cc12	69.4*	73.2*	51.4*	-18.1	25.1	38.3	16.5*	20.1
CC(=O)c1c(C)n(Cc2ccccc2)c2ccc(O)cc12	28.5	17.2	8.9	-6.4	16.9	0.6	·	·
C[n+]1ccc(-c2ccccc2)c2ccccc21	19.6	-6.3	40.0*	45.6	11.8	31.5	-2.0	13.7
CCC12CCN(CC3(O)CC3)C(Cc3ccc(O)cc31)C2(C)C (stereo unspecified)	·	·	15.7	·	13.3	·	·	·
Clc1ccc([C@H]2CC3CCC2N3)cn1 (stereo partly specified)	·	·	-14.6	·	18.4	·	·	·
CCOc1cccc(CNCCc2c(C)[nH]c3ccc(OC(F)(F)F)cc23)c1O	22.8	22.2	51.4*	44.9	25.6	27.6	-3.3	40.9*
Clc1cc(Cl)cc(CN2Cc3cc(Br)ccc3-n3nncc3C2)c1	·	·	0.4	·	-10.9	·	·	·
Cc1ccccc1C(=O)N1Cc2cnnn2-c2ccccc2C1C#N (stereo unspecified)	1.9	9.2	15.0	2.4	23.3	9.2	·	·
O=C(Nc1ccccc1)N1Cc2cc(Br)ccc2-n2nncc2C1	·	·	1.3	·	9.9	·	·	·
O=C1NCN(c2ccccc2)C12CCN(C(c1ccccc1OC(F)(F)F)c1nnnn1C1CCCC1)CC2 (stereo unspecified)	17.0	-13.1	2.0	·	4.5	5.7	·	·
C[C@@H]1O[C@@H](O[C@@H]2C=C3CC[C@@H]4C(CC[C@]5(C)[C@@H](c6ccc(=O)oc6)CC[C@]45O)[C@@]3(C)CC2)[C@H](O)[C@H](O)[C@H]1O (stereo partly specified)	91.3*	93.3*	72.6*	-1.6	58.1*	99.5*	54.8*	80.5*
CN(Cc1cccc(-c2cccnc2)c1)C(=O)Oc1ccc([N+](=O)[O-])cc1	·	·	51.0*	·	51.5	40.5	9.4	31.0
Oc1ccc(-[n+]2c(-c3ccccc3)cc(-c3ccccc3)cc2-c2ccccc2)cc1	-47.8	16.7	62.2*	42.8	37.2	33.9	8.3	51.0*
CCCCn1c(NS(=O)(=O)c2ccc(C)cc2)c(C(=O)OCC)c2nc3ccccc3nc21	11.9	5.0	30.8	14.2	3.7	2.2	·	·
Cc1cccc2nc(-c3ccccc3)c(-c3ccc(CN4CCC(n5c(=O)[nH]c6cc(Cl)ccc65)CC4)cc3)nc12	·	·	2.1	·	7.4	·	·	·
CN(C)c1ccc(/C=C/c2cc[n+](C)c3ccccc23)cc1	66.7*!	68.0*!	84.3*	87.4*	-80.2	86.4*	23.1*	81.7*
C[C@@H]1C[C@@H]([C@H](O)CC2CC(=O)NC(=O)C2)C(=O)[C@@H](C)C1	93.4*	92.9*	87.5*	64.4*	69.9*	103.3*	-2.4	67.0*
O=C(O)c1cc2ccccc2n1C1CCN(Cc2ccccc2)CC1	·	·	-14.7	·	-5.8	·	·	·
CC[n+]1c(/C=C/C=C/c2ccc(N(C)C)cc2)sc2ccccc21	62.0*	33.7	78.6*	86.6*	-21.0	59.2	23.4*	82.1*
C[n+]1c(-c2ccccc2)cc(-c2ccc(O)cc2)cc1-c1ccccc1	5.5	-8.8	-4.2	11.3	-4.6	15.6	·	·
SMILES	SRC3 inh	NCOA1 inh	NR2F2 inh	Gli-Sufu antag	SRC2 inh	NR5A2 inv ag	Gal4-VP16 ctr	NR2F2 inh conf
CCC(=NCCc1c[nH]c2ccccc12)c1c(O)n(C)c(=O)n(C)c1=O	9.7	13.5	47.4*	32.9	12.2	17.8	-1.1	19.6
COC(=O)C12OCC34C(CC5C(C)=C(O)C(=O)CC5(C)C3C(O)C1O)OC(=O)C(OC(=O)/C=C(\C)C(C)C)C24 (stereo unspecified)	94.0*	96.3*	94.0*	88.0*	73.9*	97.7*	20.4*	88.2*
Cc1ccccc1CN1Cc2cnnn2-c2ccccc2C1C#N (stereo unspecified)	13.7	19.1	39.4*	-2.4	48.4	-16.6	4.9	1.7
NC(Cc1ccccc1)[P+](=O)O (stereo unspecified)	·	·	-28.1	·	-14.2	·	·	·
CCCCn1c(NC(=O)c2ccco2)c(C(=O)OCC)c2nc3ccccc3nc21	-5.3	2.6	44.0*	3.6	-0.4	30.9	-0.1	1.9
CC(C)C(NC(=O)OCc1ccccc1)P(=O)(Oc1ccccc1)Oc1ccccc1 (stereo unspecified)	·	·	19.7	·	18.5	·	·	·
CCC(NC(=O)OCc1ccccc1)P(=O)(Oc1ccccc1)Oc1ccccc1 (stereo unspecified)	·	·	28.1	·	6.0	·	·	·
Cc1ccc2nc(-c3ccc(CN4CCC(n5nnc6ccccc65)CC4)cc3)c(-c3ccccc3)nc2c1	·	·	45.3*	·	19.0	·	-2.6	10.2
O=C(NCCN1CCC2(CC1)C(=O)NCN2c1ccccc1)c1ccccc1C(F)(F)F	·	·	7.3	·	-10.6	·	·	·
Cc1nc(-c2cccc(CN(C)C(=O)Oc3ccc([N+](=O)[O-])cc3)c2)no1	·	·	7.2	·	8.5	22.3	·	·
CC(=O)OC1CC(OC2C(O)CC(OC3C(O)CC(OC4CCC5(C)C(CCC6C5CCC5(C)C(C7=CC(=O)OC7)CCC65O)C4)OC3C)OC2C)OC(C)C1OC1OC(CO)C(O)C(O)C1O (stereo unspecified)	89.3*	91.5*	76.5*	-5.4	60.3*	98.8*	56.4*	77.7*
COc1ccc(-[n+]2c(-c3ccccc3)cc(-c3ccccc3)cc2-c2ccccc2)cc1	·	·	57.3*	83.3*	20.9	·	19.6*	60.4*
